Data published in PubChem BioAssay (NCI).
The panel holds about 83,000 compounds, 20% with a hit somewhere; the sample as a whole holds those more often.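 Method: cells in 96-well plates; compound added at one concentration; 48 h incubation; percent growth measured; values under 10 scored active.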 Unmarked numbers belong to inactive results. The source made the active and inactive calls.

How the values were obtained:
Assay in all cases: NCI-60 one-dose screen, 48 h (100 = growth as untreated, 0 = no growth, -100 = all killed)
Settings in all cases: 10 µM unless noted
DU-145 prostate = tested on: DU-145 prostate
K-562 leukemia = tested on: K-562 leukemia
MALME-3M melanoma = tested on: MALME-3M melanoma
MDA-MB-231 breast = tested on: MDA-MB-231 breast
RXF 393 renal = tested on: RXF 393 renal
SF-268 CNS = tested on: SF-268 CNS
SF-295 CNS = tested on: SF-295 CNS
SF-539 CNS = tested on: SF-539 CNS
UACC-257 melanoma = tested on: UACC-257 melanoma
M14 melanoma = tested on: M14 melanoma
HCT-15 colon = tested on: HCT-15 colon
HT29 colon = tested on: HT29 colon
SNB-75 CNS = tested on: SNB-75 CNS
SNB-19 CNS = tested on: SNB-19 CNS
U251 CNS = tested on: U251 CNS
PC-3 prostate = tested on: PC-3 prostate
SK-MEL-5 melanoma = tested on: SK-MEL-5 melanoma
UACC-62 melanoma = tested on: UACC-62 melanoma
LOX IMVI melanoma = tested on: LOX IMVI melanoma
SK-MEL-28 melanoma = tested on: SK-MEL-28 melanoma

## COc1ccc([C@H]2[C@H](O)C(=O)N2c2cc(OC)c(OC)c(OC)c2)cc1F
DU-145 prostate
  growth: 14.6%
K-562 leukemia
  growth: 8.75% (active)
MALME-3M melanoma
  growth: 65.9%
MDA-MB-231 breast
  growth: 24.5%
RXF 393 renal
  growth: 27%
SF-268 CNS
  growth: 37.4%
SF-295 CNS
  growth: 8.48% (active)
SF-539 CNS
  growth: -5.31% (active)
UACC-257 melanoma
  growth: 57.7%
M14 melanoma
  growth: 2.83% (active)
HCT-15 colon
  growth: 7.86% (active)
HT29 colon
  growth: -26% (active)
SNB-75 CNS
  growth: 19%
SNB-19 CNS
  growth: 27.7%
U251 CNS
  growth: 7.47% (active)
PC-3 prostate
  growth: 19.8%
SK-MEL-5 melanoma
  growth: -30.9% (active)
UACC-62 melanoma
  growth: 33.3%
LOX IMVI melanoma
  growth: -6.07% (active)
SK-MEL-28 melanoma
  growth: 63%

## O=C(Cn1c(-c2ccccc2)nc2cc(Cl)c(Cl)cc21)N=Nc1c(O)[nH]c2ccc(Cl)cc12
DU-145 prostate
  growth: 75.7%
K-562 leukemia
  growth: 63.2%
MALME-3M melanoma
  growth: 81.6%
MDA-MB-231 breast
  growth: 85%
RXF 393 renal
  growth: -5.08% (active)
SF-268 CNS
  growth: 104%
SF-295 CNS
  growth: 77.7%
SF-539 CNS
  growth: 79.4%
UACC-257 melanoma
  growth: 84.4%
M14 melanoma
  growth: 60.7%
HCT-15 colon
  growth: 68.7%
HT29 colon
  growth: 51.4%
SNB-75 CNS
  growth: 101%
SNB-19 CNS
  growth: 87.8%
U251 CNS
  growth: 93.8%
PC-3 prostate
  growth: 70.8%
SK-MEL-5 melanoma
  growth: 79.5%
UACC-62 melanoma
  growth: 71.7%
LOX IMVI melanoma
  growth: 72.2%
SK-MEL-28 melanoma
  growth: 66.4%

## COc1cc(-c2nn(C(C)(C)C)cc2-c2ccnc(NCCCNS(=O)(=O)c3ccc(C)cc3)n2)ccc1Cl
DU-145 prostate
  growth: 74%
K-562 leukemia
  growth: 57.7%
MALME-3M melanoma
  growth: 94.4%
MDA-MB-231 breast
  growth: 58.4%
RXF 393 renal
  growth: 4.95% (active)
SF-268 CNS
  growth: 63.9%
SF-295 CNS
  growth: 88%
SF-539 CNS
  growth: 91.3%
UACC-257 melanoma
  growth: 94.6%
M14 melanoma
  growth: 90.5%
HCT-15 colon
  growth: 80.5%
HT29 colon
  growth: 78.3%
SNB-75 CNS
  growth: 54.7%
SNB-19 CNS
  growth: 100%
U251 CNS
  growth: 92.3%
PC-3 prostate
  growth: 58.1%
SK-MEL-5 melanoma
  growth: 83.1%
UACC-62 melanoma
  growth: 68.3%
LOX IMVI melanoma
  growth: 72.7%
SK-MEL-28 melanoma
  growth: 101%

## Cc1cc(C)c(N2C(=O)CC(Nc3ccc(Cl)cc3Cl)C2=O)c(C)c1 (stereo not given)
DU-145 prostate
  growth: 110%
K-562 leukemia
  growth: 102%
MALME-3M melanoma
  growth: 96.7%
MDA-MB-231 breast
  growth: 102%
RXF 393 renal
  growth: 121%
SF-268 CNS
  growth: 106%
SF-295 CNS
  growth: 105%
SF-539 CNS
  growth: 96.8%
UACC-257 melanoma
  growth: 103%
M14 melanoma
  growth: 103%
HCT-15 colon
  growth: 102%
HT29 colon
  growth: 107%
SNB-75 CNS
  growth: 93%
SNB-19 CNS
  growth: 98.5%
U251 CNS
  growth: 104%
PC-3 prostate
  growth: 94.8%
SK-MEL-5 melanoma
  growth: 103%
UACC-62 melanoma
  growth: 91.4%
LOX IMVI melanoma
  growth: 96%
SK-MEL-28 melanoma
  growth: 102%

## C=C(C)[C@@H]1CC[C@]2(COP(=O)(OCC)OCC)CC[C@]3(C)[C@H](CC[C@@H]4[C@@]5(C)CCCNC(C)(C)[C@@H]5CC[C@]43C)[C@@H]12
DU-145 prostate
  growth: 31.8%
K-562 leukemia
  growth: -10.7% (active)
MALME-3M melanoma
  growth: -51.8% (active)
MDA-MB-231 breast
  growth: 52%
RXF 393 renal
  growth: -8.28% (active)
SF-268 CNS
  growth: 50.1%
SF-295 CNS
  growth: 19.8%
SF-539 CNS
  growth: 57.7%
UACC-257 melanoma
  growth: 29.1%
M14 melanoma
  growth: -46.4% (active)
HCT-15 colon
  growth: 16.6%
HT29 colon
  growth: 5.58% (active)
SNB-75 CNS
  growth: 37%
SNB-19 CNS
  growth: 58.3%
U251 CNS
  growth: 37.4%
PC-3 prostate
  growth: 26.3%
SK-MEL-5 melanoma
  growth: 37.4%
UACC-62 melanoma
  growth: 80.3%
LOX IMVI melanoma
  growth: -87.9% (active)
SK-MEL-28 melanoma
  growth: -38.2% (active)

## O=C(Nc1ccc(N=Cc2c(O)[nH]c3ccccc23)cc1)Nc1nccs1
DU-145 prostate
  growth: 40.5%
K-562 leukemia
  growth: 17.3%
MALME-3M melanoma
  growth: 46.9%
MDA-MB-231 breast
  growth: 47.9%
RXF 393 renal
  growth: -20.5% (active)
SF-268 CNS
  growth: 77.2%
SF-295 CNS
  growth: 70.6%
SF-539 CNS
  growth: 33.6%
UACC-257 melanoma
  growth: 71.6%
M14 melanoma
  growth: 18.5%
HCT-15 colon
  growth: 29%
HT29 colon
  growth: 17.9%
SNB-75 CNS
  growth: 33.4%
SNB-19 CNS
  growth: 31%
U251 CNS
  growth: 42%
PC-3 prostate
  growth: 68.6%
SK-MEL-5 melanoma
  growth: 26.8%
UACC-62 melanoma
  growth: 24.9%
LOX IMVI melanoma
  growth: 35.1%
SK-MEL-28 melanoma
  growth: 61.3%

## Clc1nc2ccccc2nc1-c1nnc(C2CCCCC2)o1
DU-145 prostate
  growth: 91.3%
K-562 leukemia
  growth: 80.9%
MALME-3M melanoma
  growth: 95.2%
MDA-MB-231 breast
  growth: 105%
RXF 393 renal
  growth: 87.6%
SF-268 CNS
  growth: 101%
SF-295 CNS
  growth: 106%
SF-539 CNS
  growth: 97.7%
UACC-257 melanoma
  growth: 96.7%
M14 melanoma
  growth: 94.3%
HCT-15 colon
  growth: 71.7%
HT29 colon
  growth: 109%
SNB-75 CNS
  growth: 97.2%
SNB-19 CNS
  growth: 98.7%
U251 CNS
  growth: 97.9%
PC-3 prostate
  growth: 95.8%
SK-MEL-5 melanoma
  growth: 98.8%
UACC-62 melanoma
  growth: 96.4%
LOX IMVI melanoma
  growth: 66.6%
SK-MEL-28 melanoma
  growth: 104%

## Nc1nc(-c2cccc([N+](=O)[O-])c2)c(N=Nc2ccc([N+](=O)[O-])cc2Cl)s1
DU-145 prostate
  growth: 19.6%
K-562 leukemia
  growth: 10.7%
MALME-3M melanoma
  growth: -3.18% (active)
MDA-MB-231 breast
  growth: 12.2%
RXF 393 renal
  growth: -31.1% (active)
SF-268 CNS
  growth: 20.5%
SF-295 CNS
  growth: -18.4% (active)
SF-539 CNS
  growth: 16.9%
UACC-257 melanoma
  growth: -8.89% (active)
M14 melanoma
  growth: 4.9% (active)
HCT-15 colon
  growth: 3.38% (active)
HT29 colon
  growth: 10.7%
SNB-75 CNS
  growth: -1.14% (active)
SNB-19 CNS
  growth: 17%
U251 CNS
  growth: 10.3%
PC-3 prostate
  growth: 5.14% (active)
SK-MEL-5 melanoma
  growth: -76.6% (active)
UACC-62 melanoma
  growth: 1.4% (active)
LOX IMVI melanoma
  growth: 14.1%
SK-MEL-28 melanoma
  growth: 22.8%
